High-throughput results deposited in PubChem BioAssay by National Center for Advancing Translational Sciences (NCATS).
In the library only some 19% were active in any assay of this set; here they are far more common.
Pf growth 96h: P. falciparum growth inhibition at 96 hour, primary screen for plastid delayed-death inhibitors; P. falciparum luciferase reporter growth, 96 h; Potency, µM (top dose mostly 28.7 µM), for the others: at the top dose activity change, negative = inhibition, actives largely listed as inhibitors; 320,000 tested, 6.9% active; further: potency means the concentration at half of the fitted maximal effect; on the % scale 0 is the no-effect control and ±100 the full control effect
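Erythrocytes infected with luciferase-expressing P. falciparum were dispensed at 2% hematocrit and 0.05% parasitemia (final), then incubated with compounds 96 hours at 37 C in 5% CO2. Luminescence after detection reagent addition reported growth.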
LASV entry inh: blocks Lassa virus binding to or entry into cells; 300,000 tested, 1.2% active; Potency, µM (top dose mostly 37.9 µM), for inactives: at the highest dose activity change, negative = inhibition, actives largely listed as inhibitors; AID 540256; Lassa virus pseudotype entry inhibition, cell reporter; calls by dose curve; tested in HEK293 cells; further: potency means the concentration at half of the fitted maximal effect; on the % scale 0 is the no-effect control and ±100 the full control effect; nearly all actives have a fitted effect of over 50% in size
Pf growth 48h: P. falciparum growth inhibition at 48 hours (one generation); P. falciparum luciferase growth in erythrocytes, 48 h; Potency, µM (highest dose often 28.7 µM), inactives show at the highest dose activity change, negative = inhibition, most hits filed as inhibitors; 310,000 tested, 5.9% active; AID 504832; further: potency means the concentration at half of the fitted maximal effect; on the % scale 0 is the no-effect control and ±100 the full control effect
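Compounds are pin-transferred into medium, infected erythrocytes (2% hematocrit, 0.1% parasitemia final) are added, and plates sit one parasite generation at 37 C in 5% CO2. Detection reagent is then added and luminescence measured.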
CHX counter: counter-screen hit for Shiga toxin inhibitors, cycloheximide | cell reporter, cycloheximide protein synthesis inhibition counterscreen | max response, % | 300,000 tested, 12% active | AID 2314; in the data active means max response mostly above about 13%, no sharp cut-off; inactive means mostly below about 14%; further: read at 38.3 µM for the half of the compounds with a filed dose; 0% is about no effect
Shiga inhibitor: blocks Shiga toxin action in Vero cells. Vero cells, Shiga toxin protein synthesis inhibition reporter. inhibition, % at 38.7 µM. 290,000 tested, 9.2% active. AID 2315; in the data active means inhibition mostly above about 28%, no sharp cut-off; inactive means mostly below about 43%; further: 0% is about no effect
Marburg entry inh: inhibitors of Marburg virus binding or cell entry. Marburg virus pseudotyped entry inhibition, cell reporter. Potency, µM (series often up to 37.8 µM), for inactives: top-dose activity change, negative = inhibition, hits mostly inhibitors. 300,000 tested, 1.8% active. AID 540276; calls by dose curve; tested in HEK293 cells; further: potency means the concentration at half of the fitted maximal effect; on the % scale 0 is the no-effect control and ±100 the full control effect
Numbers without * were called inactive; u = inconclusive; x = no result given; [ ] = another dose, or the depositor's remark. Unless noted, the call rests on the fitted dose curve; in most records, active means well fitted inhibition curve with a large enough effect; inconclusive means small, poorly fitted or top-dose-only effect, or another doubt; inactive means no such curve, though single readings can be large or run the other way.

SMILES	Pf growth 96h	LASV entry inh	Pf growth 48h	CHX counter	Shiga inhibitor	Marburg entry inh
COc1cc(/C=C2/C(=N)N3N=C(CC(=O)N4CCOCC4)SC3=NC2=O)ccc1OCc1ccccc1F	4%	22%[46.1 µM]	-12%	26*	43	11%[46.1 µM]
COc1cc(/C=N/N=C(N)N)ccc1OCc1ccccc1Cl	29%	x	2.6µM*	19	5	x
CC(=O)Oc1cccc(Nc2ncnc3ccccc23)c1	39%	x	-11%	19*	x	x
O=C(Cc1cccs1)Nc1nc(-c2cccnc2)cs1	u	x	u	1	18	x
Cc1ccc2nc(Cl)c(C3CC(c4ccco4)=NN3S(C)(=O)=O)cc2c1 (stereo unspecified)	u	-1%	u	-2	9	5%[46.1 µM]
Cc1ccc(NC(=O)Nc2ccc(Cl)c(Cl)c2)nc1	u	-4%	70%	32*	70*	u
O=C(NCCCN1CCCC1=O)C1CCN(S(=O)(=O)c2cc(C(F)(F)F)ccc2Cl)CC1	-28%	x	2%	x	x	x
Nc1nc(-c2cccs2)c(CC(=O)O)s1	23%	7%[46.1 µM]	-5%	6	-8	7%[46.1 µM]
Cn1c(N)c(C(=O)COC(=O)c2ccccc2C(=O)c2ccc(Cl)c([N+](=O)[O-])c2)c(=O)n(C)c1=O	x	u	x	x	x	11µM*
CN(C)c1ccc(C2Nc3ccccc3C(=O)N2NS(C)(=O)=O)cc1 (stereo unspecified)	u	x	11%	15*	20	x
COc1ccc(CCNC(=O)c2oc3ccc(S(=O)(=O)N4CCOCC4)cc3c2C)cc1OC	15%	u	u	-5	-4	u
Nn1c(SCc2ccc(Br)cc2)nnc1-c1ccccn1	13%	4%[46.1 µM]	8%	-3	-6	u
COC(=O)c1ccc2c(=O)n(CCN3CCOCC3)c(SCC(=O)C(C)(C)C)nc2c1	13µM*	-9%	u	-5	-20	-14%
O=C(CCS(=O)(=O)c1ccc(Br)cc1)NCCc1ccccc1	-8%	x	11%	0	-9	x
CCCOC(=O)c1cc(-c2ccc(C=O)o2)ccc1Cl	u	4%	13%	29*	31	19%
Clc1c(-c2ccccc2)nnn1-c1ccccc1	281%	u	266%	56*	105*	-2%
CCCN1C(=O)/C(=C/C=C2\N(CC)c3ccccc3C2(C)C)SC1=S	4.1µM*	-5%	u	-5	-5	u
Cn1nc(C(=O)N2CCN(c3ccccc3)CC2)c2c1-c1ccccc1S(=O)(=O)C2	16%	20%[46.1 µM]	-6%	-4	2	x
CC(=Nc1ccccc1)c1sc2ccccc2c1O	304%	u	208%	50*	139*	u
COc1cc(/C=N/NC(=O)c2ccc(COc3cc(C)ccc3C(C)C)cc2)cc(OC)c1O	u	u	u	34*	20*	u
O=C(/C=C/c1ccccc1)NC(=S)Nc1cccnc1	u	-3%	32%	12	-2	12µM*
Cc1cccc(CSc2nnc(-c3cnccn3)n2C)c1	33%	22%	-36%	17*	45*	10%
CCc1n[nH]c(=S)n1/N=C/c1ccc(N(CC)CC)cc1	u	u	u	18	8	-4%
O=C(c1cc2cc(Br)ccc2oc1=O)N1CCN(c2ccccn2)CC1	x	-12%[14.3 µM]	9%	-1	8	-9%
CC(C)NC(=O)c1nn(C)c2c1CS(=O)(=O)c1ccccc1-2	x	-11%[46.1 µM]	x	x	x	x
COc1ccc(NCc2nnc(SCC(=O)Nc3cccc(C)c3)o2)cc1	49%	-19%	5%	-2	-3	-26%[46.1 µM]
CCN1C(=O)/C(=C/C=C2/SCCN2C)SC1=S	233%	-5%	124%	59*	78*	u
Cn1c(SCC(N)=O)nnc1-c1ccc(C(C)(C)C)cc1	1%	x	56%	17*	14	x
